Only some compounds are listed: those with a hit (about 2.4% of all), similar ones and a draw of the others.
TMEM16A act: activators or potentiators of mouse TMEM16A chloride channel; Q8BHY3; HEK293 TMEM16A/YFP-H148Q/I152L, iodide quench fluorescence; active compounds read low; B-score at 10 µM; 340,000 compounds, 0.3% hits;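 active = fluorescence-ratio B-score plate-corrected deviation score at least 3 library SD below zero, with starting fluorescence score within 5 deviations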;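 also: channel opened by trigger with iodide after compound preincubation; score built on the fluorescence ratio of max minus min over baseline; more negative score means more quench and so TMEM16A activation or potentiation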
NOD2 RIPK2 PPI: NOD2-RIPK2 protein interaction inhibition. CHO BLA complementation NOD2-RIPK2, CCF4 ratio. inhibition, % at 4.98 µM. 360,000 compounds, 0.38% hits; in the data active = inhibition above about 21%;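 also: 0% = vehicle only and 100% = reference blocker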
TMEM16A inh: mouse TMEM16A channel inhibition, primary screen; HEK293 TMEM16A/YFP iodide influx fluorescence, ionomycin; normalized B-score (activity score, 25-100; higher = stronger inhibition) at 10 µM; 310,000 compounds, 1.2% hits; AID 588511;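 active = ratio plate-corrected score three or more library SD toward inhibition, starting fluorescence score within five deviations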;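 also: score derived from kinetic fluorescence span divided by baseline fluorescence per well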
TLR9-MyD88 block: TLR9-MyD88 interaction inhibition; Q9NR96+Q99836; CHO BLA complementation TLR9-MyD88, CCF4 FRET ratio; inhibition, % at 4.98 µM; 340,000 compounds, 0.21% hits;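 active = inhibition above the mean over all tested compounds plus 3 SD, cut at about 21% in these data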;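 also: 0% = DMSO only wells and 100% = clavulanate BLA inhibitor control wells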
HTR2A ag: activates the mouse 5-HT2A serotonin receptor; CHO-K1 mHTR2A beta-arrestin complementation, luminescence; percent of 30 µM serotonin response; AID 624169; activation, % at 7.6 µM; 360,000 compounds, 0.66% hits;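 active = activation above a run cutoff, the mean activation of all tested compounds plus 3 SD, cut at about 14% in these data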;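 also: 0% = plate median of compound wells and 100% = 30 µM serotonin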
TLR4 MyD88 comp: TLR4-MyD88 interaction inhibition in cells; HeLa CL3-4 TLR4/MyD88 BLA complementation, FRET ratio; inhibition, % at 8.4 µM; 200,000 compounds, 0.18% hits; AID 861; in the data active = inhibition above about 25%;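 also: 0% = vehicle and 100% = reference inhibitor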
Target sequence (O00206 whole entry, looked up): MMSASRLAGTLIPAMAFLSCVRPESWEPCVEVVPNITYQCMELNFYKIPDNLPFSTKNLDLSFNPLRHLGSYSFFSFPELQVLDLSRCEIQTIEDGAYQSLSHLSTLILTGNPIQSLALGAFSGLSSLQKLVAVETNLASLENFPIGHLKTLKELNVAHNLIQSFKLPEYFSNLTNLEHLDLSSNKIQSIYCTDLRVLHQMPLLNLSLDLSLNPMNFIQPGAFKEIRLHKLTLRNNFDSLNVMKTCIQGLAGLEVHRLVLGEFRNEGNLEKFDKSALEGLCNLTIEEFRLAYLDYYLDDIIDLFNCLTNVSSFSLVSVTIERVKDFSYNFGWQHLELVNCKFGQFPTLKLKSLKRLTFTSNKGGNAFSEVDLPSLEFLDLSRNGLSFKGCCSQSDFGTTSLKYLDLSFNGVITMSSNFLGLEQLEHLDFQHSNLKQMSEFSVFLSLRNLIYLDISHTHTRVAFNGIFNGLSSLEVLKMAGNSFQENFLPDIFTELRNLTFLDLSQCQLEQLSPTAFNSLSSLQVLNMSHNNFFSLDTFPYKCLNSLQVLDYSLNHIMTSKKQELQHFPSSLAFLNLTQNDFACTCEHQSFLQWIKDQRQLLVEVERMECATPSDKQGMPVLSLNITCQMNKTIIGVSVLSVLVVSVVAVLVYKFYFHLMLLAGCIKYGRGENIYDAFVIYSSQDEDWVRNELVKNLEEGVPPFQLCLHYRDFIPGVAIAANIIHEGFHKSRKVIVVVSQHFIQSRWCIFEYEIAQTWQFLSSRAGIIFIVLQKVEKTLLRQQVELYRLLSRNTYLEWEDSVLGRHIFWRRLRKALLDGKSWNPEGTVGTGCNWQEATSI
Target sequence (Q99836 whole entry, looked up): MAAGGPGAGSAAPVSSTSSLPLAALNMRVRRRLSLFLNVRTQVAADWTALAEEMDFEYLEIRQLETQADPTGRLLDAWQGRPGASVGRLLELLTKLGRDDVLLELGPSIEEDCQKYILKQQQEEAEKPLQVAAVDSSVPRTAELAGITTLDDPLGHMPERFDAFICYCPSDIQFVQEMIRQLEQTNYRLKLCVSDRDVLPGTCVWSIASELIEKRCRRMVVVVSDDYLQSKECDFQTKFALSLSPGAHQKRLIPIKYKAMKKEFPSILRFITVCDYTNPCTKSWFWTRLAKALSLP
TMEM16A reconf: TMEM16A (mouse) chloride channel inhibition, re-confirmation | shares compounds with TMEM16A inh | HEK293 TMEM16A/YFP-H148Q, iodide quench fluorescence; ionomycin added to raise cell calcium | inhibition, % at 10 µM | 2,300 compounds, 39% hits | AID 652189;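 active = mean duplicate percent inhibition, scaled so buffer wells are 0 and the reference blocker 100, over three buffer SD above buffer mean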
TMEM16A Ca cntr: counter-screen for TMEM16A inhibitors: effect on calcium mobilization | shares compounds with TMEM16A inh | TMEM16A/YFP HEK293, Fluo4 calcium mobilization | calcium response (% of ionomycin), % at 10 µM | 2,300 compounds, 2% hits;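 active = duplicate-averaged calcium signal over 20% of the ionomycin maximum, relative to buffer baseline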;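 also: each well's signal is peak minus trough fluorescence divided by its pre-addition baseline; 0% = buffer wells and 100% = ionomycin wells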
Parental YFP cnt: acts in parental YFP-HEK293 cells lacking TMEM16A, counter-screen; shares compounds with TMEM16A inh; iodide YFP quench, ionomycin; YFP ratio F(max-min)/F0 at 10 µM; 2,300 tested, under 10 active; AID 652233;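 active = yellow fluorescent protein signal ratio exceeding the buffer control mean by over 5 SD of those controls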;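 also: ratio is mean of duplicate wells from kinetic YFP trace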
ClC-1 rat inh: blocks the rat ClC-1 voltage-dependent chloride channel; CHO ClC-1-YFP, iodide influx fluorescence quench; iodide control reads 0, buffer control 100; ratio percent, % at 10 µM; 2,300 tested, under 10 active; shares compounds with TMEM16A inh;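 active = duplicate-mean ratio percent above the mean of iodide-only control wells, which defines zero, plus 5 of their SD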;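 also: higher percent means stronger block of ClC-1 iodide influx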
* hit, by the source's call; i = inactive; nt = not tested or not shown.

SMILES	TMEM16A act	NOD2 RIPK2 PPI	TMEM16A inh	TLR9-MyD88 block	HTR2A ag	TLR4 MyD88 comp	TMEM16A reconf	TMEM16A Ca cntr	Parental YFP cnt	ClC-1 rat inh
OCC1(Cc2ccc(Cl)cc2)CCN(Cc2ccccc2F)CC1	i	-5	i	13	3	-5	nt	nt	nt	nt
N#CC1=C(N)OC2=C(CCc3ccccc32)C1c1ccccc1Cl (configuration not stated)	i	-1	i	-8	-2	8	38%*	i	-1	0
Oc1ccccc1CNc1cnc2ccccc2c1	i	-5	100*	2	-4	4	i	i	-0.96	-26
COc1ccc(C(=O)COC(=O)c2ccccc2NS(=O)(=O)c2ccc(O)c([N+](=O)[O-])c2)cc1	i	-10	25*	-9	-3	nt	30%*	i	-0.86	-10
CCOC(=O)NC(=O)/C(C#N)=N/Nc1c(F)cccc1F	i	1	i	-14	0	-13	nt	nt	nt	nt
CCOC(=O)N1CCN(c2ccc(Cl)c(Cl)c2)CC1	i	6	i	-2	3	3	nt	nt	nt	nt
c1ccc(Nc2nc(NCc3ccco3)c3ccccc3n2)cc1	i	3	25*	-7	-7	nt	47%*	i	-1.1	-8
Cc1ccc(/C=C/S(=O)(=O)NCCC(=O)NCc2ccccc2F)cc1	i	6	nt	12	-3	nt	nt	nt	nt	nt
COc1cc(NS(=O)(=O)c2ccc(Br)s2)cc(OC)c1	i	-3	25*	2	0	-18	32%*	i	-0.98	-6
O=C(O)c1cc(NS(=O)(=O)c2ccc(N3CCCCC3)c([N+](=O)[O-])c2)cc(C(=O)O)c1	i	11	i	9	-4	1	nt	nt	nt	nt
CC(=O)c1cc2c(cc1NC(=O)c1ccc(C)cc1)OCO2	nt	nt	i	nt	nt	-6	nt	nt	nt	nt
O=c1ccn(CCOc2ccc(Cl)cc2)c(=O)[nH]1	i	7	i	3	-1	-6	nt	nt	nt	nt
O=C(NC1CCCC1)C(C1CC1)n1c(-c2cc3ccccc3[nH]2)nc2ccccc21 (configuration not stated)	nt	1	nt	nt	-2	nt	nt	nt	nt	nt
Fc1ccc(NC(=S)Nc2ccccc2OC(F)F)cc1Cl	i	0	100*	5	-2	-1	63%*	i	-1.4	-30
COc1cccc(C(=O)NC(C)c2ccc(-c3ccccc3)cc2)c1OC (configuration not stated)	i	-7	25*	-17	-10	nt	24%*	i	-1.1	-10
C[C@@H]1CN([C@H](C)CO)C(=O)CCCn2nncc2CO[C@H]1CN(C)Cc1cccc2c1OCCCO2	nt	-8	nt	-4	-3	nt	nt	nt	nt	nt
Cc1ccc(C)c(NC(=O)C(C)CC2COCCO2)c1 (configuration not stated)	i	7	i	8	5	11	nt	nt	nt	nt
COc1ccc(-c2csc(Nc3cc(C)ccn3)n2)cc1OC	i	4	25*	-9	-3	nt	24%*	i	-0.74	-10
Cc1ccc(N2CC(=O)N(NC(=O)CN3CCN(c4ccccc4)CC3)CC2=O)cc1	i	-1	i	5	0	nt	nt	nt	nt	nt
CC(=O)c1c(C)[nH]c(C(=O)CSc2nc3ccc(C)cc3[nH]2)c1C	i	7	i	-10	-1	3	i	i	-0.82	-1
O=C(NCc1cccnc1)/C(=C/c1ccc(-c2cccc(C(F)(F)F)c2)o1)NC(=O)c1ccccc1	i	2	i	1	8	7	nt	nt	nt	nt

High-throughput results: PubChem BioAssay, several laboratories
